Data taken from PubChem BioAssay AID1224854 (National Center for Advancing Translational Sciences (NCATS), 2016).
Inconclusive results are not listed. Where a call stands in place of a potency, no number is given. Active and inactive are the calls of the source. Calls come from the whole dose curve; as a rule, active = well fitted activation curve with a large enough effect; inconclusive = small, poorly fitted or top-dose-only effect; inactive = flat fitted curve, though single readings scatter.

Assay: Cell viability assay for measurement of the protective activity of small molecules against cell death caused by Zika virus infection in human astrocytoma cells
Settings: SNB-19 Zika virus cytoprotection, ATP luminescence, 72 h; series mostly up to 46.1 µM
Source text: National Center for Advancing Translational Sciences [NCATS] Johns Hopkins University School of Medicine Florida State University Assay Overview: Zika virus infection causes cell death in certain cell types including human neural progenitor cells (hNPCs), astrocytes, and astrocytoma cell line (SNB-19). This cell viability assay measures the ATP content (level) in human astrocytoma cells (SNB-19) using a luminescence readout that is proportional to viable cell numbers. Decrease in the luminescence signal after Zika virus infection indicates the cell death caused by Zika virus. Small molecule inhibitors […] the decreased luminescence signal after Zika virus infection, indicating the protective effect of that small molecule on the cell death caused by Zika virus infection. This observed protective effect of small molecules against Zika virus induced cell death may result from inhibition of virus replication or cellular response to the virus infection.
Assay Protocol Summary: The medium for SNB-19 cells is composed of RPMI 1640 (ATCC, Cat.# 30-2001), 10% fetal bovine serum (FBS) (GE healthcare Life Sciences, Cat.# SH30071.03), and 1% Pen/Strep (Gibco, Cat.# 15140-122). The ATP content assay kit (PerkinElmer, Cat.# 6016731) was used to determine cell viability. The reagent was reconstituted and prepared as described by the manufacturer. Cells were seeded in 384- or 1536-well assay plates and cultured at 37 C with 5% CO2 for 16 to 20 hours. The typical cell seeding density in the 1536-well plate assay is 250 cells/well in 3ul medium for SNB-19 cells in tissue culture treated plates. Compounds were added to cells and incubated for one hour before addition of ZIKV solution to cells (2 FFU/cell). After incubation at 37 C with 5% CO2 for 72 hours, the reagent mixture of the ATP content assay kit was added to each well, followed by incubation at room temperature for 10 minutes. The luminescence intensity of the assay plates was measured using a ViewLux plate reader (PerkinElmer). […] The percentage inhibitions of the decreased cell viability by small molecule inhibitors were then calculated.

Row | SMILES | Potency
1 | O=S(=O)(CC1CS1)c1ccc(Oc2ccccc2)cc1 (stereo not drawn) | inactive
2 | CC(C)[C@H]1C(=O)N[C@H](CO)Cc2c[nH]c3cccc(c23)N1C | 2450 nM (active)
3 | Cc1ccc([N+](=O)[O-])[c]2c1[O][Hg]2 | inactive
4 | O=c1c2ccccc2[se]n1-c1ccccc1 | inactive
5 | COP(=S)(OC)SCN1C(=O)c2ccccc2C1=O | inactive
6 | CN1CC(=O)N2C(Cc3c([nH]c4ccccc34)[C@H]2c2ccc3c(c2)OCO3)C1=O (stereo partly drawn) | inactive
7 | COc1cccc2c1C(=O)c1c(O)c3c(c(O)c1C2=O)C[C@@](O)(C(=O)CO)CC3OC1CC(N2CCOC(OC)C2)C(O)C(C)O1 (stereo partly drawn) | 388 nM (active)
8 | CC(=C(CCOC(=O)C(C)C)SSC(CCOC(=O)C(C)C)=C(C)N(C=O)Cc1cnc(C)nc1N)N(C=O)Cc1cnc(C)nc1N | inactive
9 | O=C(Nc1ccc(Br)cc1)c1cc(Br)cc(Br)c1O | inactive
10 | CC(C)N[C@@H]1CCn2c(=O)[nH]c3cccc(c32)[C@@H]1O | inactive
11 | O=C1CCC[C@@H]2[C@H]3CCCN4CCC[C@@H](CN12)[C@@H]34 | inactive
12 | CN1CC[C@@]2(C)c3cc(OC(=O)Nc4ccccc4)ccc3N(C)[C@@H]12 | inactive
13 | S=C(SSC(=S)N1CCCCC1)N1CCCCC1 | 17300 nM (active)
